Data taken from PubChem BioAssay (NCI).
Compounds without any hit were thinned out: in the full panel of roughly 83,000, 20% have a hit.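 Note: values are percent growth. 100 is the growth of untreated cells, values between 100 and 0 indicate rising inhibition; between -100 and 0 indicates cell death.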 Unmarked numbers belong to inactive results. The source made the active and inactive calls. How the source made its calls: active means growth percent below 10; inactive means the rest.

What follows are compounds tested on HL-60(TB) leukemia (assay: NCI-60 one-dose screen, 48 h (100 = growth as untreated, 0 = no growth, -100 = all killed)). Conditions: 10 µM unless noted.

Compound | growth
COc1ccc(Nc2ncc(C#N)c(NCCCNC(=O)C3CCC3)n2)cc1 | 41%
CC(C)OP(=O)(O)c1ncc(-c2ccc(C(F)(F)F)cc2)c(NC2CCCCCC2)n1 | 44.4%
CN1CCN(Cc2ccc(NC(=O)c3cncc(C#Cc4cnn5ccccc45)c3)cc2C(F)(F)F)CC1 | -21.3% (active)
CCn1cc(C(=O)O)c(=O)c2cc(F)c(N3CCN(S(=O)(=O)c4ccc(Cl)cc4Cl)CC3)cc21 | -51.7% (active)
Cc1ccncc1C(N)=O | -80.7% (active)
CCOC(=O)c1c(C)nc2ccccc2c1/C=C/c1ccccc1 | 81.8%
CC(C)CCSc1nc(-c2ccc(F)cc2)c(C#N)c(N2CCN(C)CC2)n1 | 73.8%
CN1CCN(Cc2ccc(NC(=O)c3cncc(C#Cc4cnc(N)c5ccc(F)cc45)c3)cc2C(F)(F)F)CC1 | -27% (active)
COc1cc(OC)cc(-c2ccc(-c3ccc(C(=N)N)o3)o2)c1 | 4.66% (active)
COc1ccc2[nH]c(O)c(/C=c3/cc4c(c(-c5ccc(F)c(OC)c5)n3)=Nc3ccccc3-4)c2c1 | 47%
Nc1ncnc2c1C(c1ccc(Br)cc1)c1sc3c(F)cccc3c1O2 (stereo unspecified) | 119%
O=C(N/N=C/c1ccccc1Cl)c1ccccc1Nc1ccnc(C(F)(F)F)c1 | -20.1% (active)
Nc1nc(-c2ccccn2)cc(-c2cc(-c3ccccn3)nc(N)n2)n1 | 105%
COc1cc2c(c(OC)c1OC)-c1ccc(SC)c(=O)cc1[C@@H](NC1OC(CO)C(O)C(O)C1O)CC2 (stereo partly specified) | -38.6% (active)
O=C1C=CC2(NN=C(c3ccccc3)N2c2ccc(Cl)cc2)c2cccc(O)c21 (stereo unspecified) | 23.5%
Cc1ccc(-c2csc3nc(C)c(CCCl)c(=O)n23)cc1 | 107%
O=C(O)CC1CCCCC1c1ccccc1 (stereo unspecified) | 99.9%
COc1ccc(NC(=O)COc2ccccc2)c(C(N)=O)c1 | -7.37% (active)
Cc1ccnc(Nc2nc3ccccc3[nH]2)n1 | 87%
O=C1CSC(=S)N1/N=C/c1ccc(Cl)s1 | 91%
O=C(Nc1ccc(Cl)cc1)Nc1ccc(Nc2nncc3ccccc23)cc1 | 18.1%
O=C(c1ccc(F)c(Cl)c1)N1c2ccccc2Sc2ccccc21 | 30.8%
CCC(=O)Oc1ccc2ccccc2c1 | 103%
Cn1ncc2ccc(-c3nc(-c4ccccc4)[nH]c3-c3n[nH]c(=O)n3C3CC3)cc21 | 84.7%
O=C(/C=C\c1ccc(O)cc1)c1ccccc1 | 71.9%
CC1=C(/C=C/C(C)=C/C=C/C(C)=C/C(=O)Nc2ccc(O)cc2)C(C)(C)CCC1 | -32.3% (active)
